Source: PubChem BioAssay
GDH-TPI counter-1: counter-screen for M. tuberculosis FBA inhibitors: GDH-TPI coupled enzymes; GDH-TPI coupled enzyme counterscreen, NADH absorbance; inhibition, % at 4.8 µM; actives 1.2% (n = 360,000); in the data active means inhibition above about 30%;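 further: 0% = DMSO wells and 100% = wells lacking the enzyme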
Mtb hypoxia rep: inhibitors of hypoxia-regulated fluorescent reporter in Mycobacterium tuberculosis. M. tuberculosis hypoxia-regulated fluorescent reporter, fluorescence. fluorescence inhibition, % (test concentration not listed). actives 0.1% (n = 300,000). AID 1159583; in the data active means fluorescence inhibition mostly above about 23%, no sharp cut-off; inactive means mostly below about 17%
Y pestis TopoI: inhibitors of Yersinia pestis topoisomerase I; Y. pestis Topo-I cleavage product accumulation, plate reader; activity, % at 10 µM; actives 0.064% (n = 360,000); AID 504884; in the data active means activity above about 50%, passing the limit was not always enough
PrPC TRFRET: cell surface PrPC inhibition, primary TR-FRET screen. inhibition, % at 13.8 µM. AID 720596. P04156. TR-FRET read-out. actives 0.43% (n = 370,000); in the data active means inhibition above about 24%; further: 0% = median of the test wells and 100% = reference compound wells
PrP UTR inh: suppresses PrP 5' UTR mRNA reporter expression | inhibition, % (concentration not given with the values) | cell-based PrP 5' UTR mRNA reporter, plate reader | actives 0.35% (n = 340,000); in the data active means inhibition above about 52%; further: 0 = median of the neutral control wells
FBA Mtb inh: inhibitors of M. tuberculosis fructose-bisphosphate aldolase | actives 2.3% (n = 360,000) | inhibition, % at 1 µM | purified M. tuberculosis FBA, fluorescence read-out | P9WQA3;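 further: 0% = vehicle and 100% = reference inhibitor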
Target sequence (P9WQA3 whole entry, looked up): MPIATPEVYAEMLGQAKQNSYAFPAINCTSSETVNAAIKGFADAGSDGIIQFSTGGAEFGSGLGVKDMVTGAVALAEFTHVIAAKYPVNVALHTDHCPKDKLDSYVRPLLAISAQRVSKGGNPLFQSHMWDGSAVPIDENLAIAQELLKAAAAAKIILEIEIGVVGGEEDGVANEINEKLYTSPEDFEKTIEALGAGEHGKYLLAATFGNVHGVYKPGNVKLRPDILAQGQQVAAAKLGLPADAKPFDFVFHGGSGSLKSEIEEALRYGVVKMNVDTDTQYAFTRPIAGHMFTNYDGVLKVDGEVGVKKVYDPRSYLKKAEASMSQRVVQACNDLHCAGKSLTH
Mtb FBA inh conf: confirmation of M. tuberculosis fructose-bisphosphate aldolase inhibitors; shares compounds with FBA Mtb inh; purified M. tuberculosis FBA, fluorescence read-out; inhibition, % at 1 µM; actives 78% (n = 5,600);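 further: 0% = vehicle wells and 100% = reference inhibitor wells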
GDH-TPI counter-2: GDH-TPI inhibition counter-screen for FBA inhibitors. shares compounds with FBA Mtb inh. GDH-TPI coupled enzyme counterscreen, fluorescence. inhibition, % at 1 µM. actives 81% (n = 5,600); in the data active means inhibition above about 10%
* hit, by the source's call. Sampled rows, rich in hits. Any-hit rate of the full collection: about 3.8%. Unless noted, no stated cut-off is given here; in the data, active means inhibition above about 27%; inactive means the rest.

Results for Cc1ccc(-c2nc3ccccn3c2Nc2ccccc2)o1 ?
GDH-TPI counter-1: 8.1; Mtb hypoxia rep: 4.1; Y pestis TopoI: -7.1; PrPC TRFRET: 3.0; PrP UTR inh: -22.6; FBA Mtb inh: 107.7*; Mtb FBA inh conf: 138.4*; GDH-TPI counter-2: 126.8*

Results for Cc1c(-c2ccnc3cc(C(=O)O)nn23)cnn1C ?
GDH-TPI counter-1: 12.5; Mtb hypoxia rep: 10.9; Y pestis TopoI: 7.4; PrPC TRFRET: -9.8; PrP UTR inh: -9.8; FBA Mtb inh: 79.1*; Mtb FBA inh conf: 22.4; GDH-TPI counter-2: 16.8*

What do the screens show for `CC(=O)N(CCc1ccccc1C)Cc1cc2cc3c(cc2[nH]c1=O)OCO3`?
GDH-TPI counter-1: 11.0; Mtb hypoxia rep: 23.3; Y pestis TopoI: 5.3; PrPC TRFRET: -0.7; PrP UTR inh: -28.2; FBA Mtb inh: 38.9*; Mtb FBA inh conf: 187.1*; GDH-TPI counter-2: 170.0*

What do the screens show for `O=C(CN1CCOCC1)NN=Cc1cccc2ccccc12`?
Mtb hypoxia rep: 9.9

How did CCOC(=O)c1c(NC(=O)COC(=O)c2nccnc2N)sc(C(=O)N(C)C)c1C do in these assays?
GDH-TPI counter-1: -1.8; Mtb hypoxia rep: 4.4; Y pestis TopoI: 9.4; PrPC TRFRET: -2.6; PrP UTR inh: -11.9; FBA Mtb inh: 47.9*; Mtb FBA inh conf: active; GDH-TPI counter-2: active

What do the screens show for `O=[N+]([O-])c1ccc(C=NNc2ncccc2[N+](=O)[O-])s1`?
Mtb hypoxia rep: -3.1

How did Cc1cc(-c2ccc(F)cc2)nc2cc(C(N)=O)nn12 do in these assays?
GDH-TPI counter-1: 3.1; Mtb hypoxia rep: 3.4; Y pestis TopoI: -0.1; PrPC TRFRET: -16.8; PrP UTR inh: -15.8; FBA Mtb inh: 13.3

Results for O=C(O)C1CCN(C(=O)COc2ccc3c4c(c(=O)oc3c2)CCCC4)CC1 ?
GDH-TPI counter-1: 13.7; Y pestis TopoI: 8.6; PrPC TRFRET: 1.6; PrP UTR inh: 0.1; FBA Mtb inh: 100.3*; Mtb FBA inh conf: 57.5*; GDH-TPI counter-2: 47.9*

How did CC[C@@H]1C(c2cccc(Cl)c2)=NN(c2ccc(Br)cc2)[C@H]1C(=O)N1CCOC1=O do in these assays?
GDH-TPI counter-1: 14.6; Mtb hypoxia rep: 5.9; Y pestis TopoI: -6.3; PrP UTR inh: -25.4; FBA Mtb inh: 55.3*; Mtb FBA inh conf: 60.1*; GDH-TPI counter-2: 43.4*

How did CCCCCCCCn1c(=O)c(C(=O)OC)c(N)c2ccccc21 do in these assays?
GDH-TPI counter-1: -10.9; Mtb hypoxia rep: 16.5; Y pestis TopoI: 19.2; PrPC TRFRET: 10.9; FBA Mtb inh: 2.4

What do the screens show for `O=C(Nc1ccc2c(c1)nc1n2CCN(Cc2ccccc2)C1)NC1CCCCC1`?
GDH-TPI counter-1: 8.1; Mtb hypoxia rep: -5.0; Y pestis TopoI: 6.5; PrPC TRFRET: -1.5; FBA Mtb inh: 80.0*; Mtb FBA inh conf: 16.1; GDH-TPI counter-2: 11.0*

What do the screens show for `CN1C2CCC1/C(=C\c1ccccc1)C(=O)/C2=C\c1ccccc1`?
GDH-TPI counter-1: 29.6; Mtb hypoxia rep: 5.2; Y pestis TopoI: 6.0; PrPC TRFRET: 2.2; PrP UTR inh: -33.6; FBA Mtb inh: -2.4

Results for COc1ccc(O)c(/C=N/NC(=S)Nc2cccc(S(=O)(=O)N(C)C)c2)c1 ?
GDH-TPI counter-1: 6.0; Y pestis TopoI: -16.0; PrPC TRFRET: -6.4; PrP UTR inh: 16.4; FBA Mtb inh: 4.3

Results for COc1cccc(-c2cc3nc(-c4ccccc4)cc(N4CCC5(CC4)OCCO5)n3n2)c1 ?
GDH-TPI counter-1: 2.8; Mtb hypoxia rep: -1.3; Y pestis TopoI: 2.7; PrPC TRFRET: -5.0; PrP UTR inh: 1.3; FBA Mtb inh: 64.6*; Mtb FBA inh conf: 1.4; GDH-TPI counter-2: -4.0

How did O=C(N/N=C/C=C/c1ccccc1)c1ccccn1 do in these assays?
GDH-TPI counter-1: 35.3*; Y pestis TopoI: 4.8; PrPC TRFRET: -9.5; PrP UTR inh: -38.4; FBA Mtb inh: 64.6*; Mtb FBA inh conf: 180.1*; GDH-TPI counter-2: 173.9*

What do the screens show for `CC(c1cccs1)N(Cc1ccco1)C(=S)Nc1ccc(F)c(Cl)c1` (stereo unspecified)?
GDH-TPI counter-1: -4.9; Mtb hypoxia rep: 9.2; Y pestis TopoI: 0.1; PrPC TRFRET: 2.6; PrP UTR inh: -5.8; FBA Mtb inh: 37.9*; Mtb FBA inh conf: active; GDH-TPI counter-2: 143.9*

What do the screens show for `CCOc1ccc2[nH]cc(C(=O)NCCc3ccccc3)c(=O)c2c1`?
GDH-TPI counter-1: -0.5; Mtb hypoxia rep: -7.0; Y pestis TopoI: -1.4; PrPC TRFRET: 6.5; PrP UTR inh: -15.1; FBA Mtb inh: 1.7

How did N#Cc1nc(-c2ccccc2)oc1NCc1ccco1 do in these assays?
GDH-TPI counter-1: 16.9; Mtb hypoxia rep: 3.5; Y pestis TopoI: -2.0; PrPC TRFRET: 5.1; PrP UTR inh: -26.1; FBA Mtb inh: 101.2*; Mtb FBA inh conf: 58.6*; GDH-TPI counter-2: 50.4*

What do the screens show for `Cc1ccc(NC(=O)CC2S/C(=N/N=C\C=C\c3ccccc3)NC2=O)cc1Cl` (stereo unspecified)?
Mtb hypoxia rep: 9.8

How did FC(F)(F)c1cnc(Sc2nnc(-c3cccs3)n2CC2CCCO2)c(Cl)c1 (stereo unspecified) do in these assays?
GDH-TPI counter-1: -9.9; Mtb hypoxia rep: 11.7; Y pestis TopoI: 4.4; PrPC TRFRET: 10.5; PrP UTR inh: -2.2; FBA Mtb inh: -1.9

What do the screens show for `CC1=CC(=NN=C2NC(=O)C(CC(=O)Nc3ccccc3F)S2)CC(C)(C)C1` (stereo unspecified)?
Mtb hypoxia rep: 6.7

How did Nc1c(C(=O)NCc2ccccc2)c2nc3ccccc3nc2n1CCCN1CCOCC1 do in these assays?
GDH-TPI counter-1: 7.8; Mtb hypoxia rep: 11.8; Y pestis TopoI: 16.1; PrPC TRFRET: -0.8; PrP UTR inh: -3.4; FBA Mtb inh: 58.4*; Mtb FBA inh conf: 146.2*; GDH-TPI counter-2: 113.6*

What do the screens show for `COc1ccc(OC)c(C=NNC(=O)c2nnn(-c3nonc3N)c2-c2cccs2)c1`?
Mtb hypoxia rep: 2.3

Results for C=CCN(CC=C)C(=S)NC(=O)/C=C/c1ccccc1 ?
GDH-TPI counter-1: 3.8; Mtb hypoxia rep: 7.7; Y pestis TopoI: 0.6; PrPC TRFRET: -4.7; PrP UTR inh: -38.0; FBA Mtb inh: 1.8

What do the screens show for `CN(C)C(=O)C1CC1C(O)C(CO)NC(=O)C(Cc1ccccc1)NC(=O)OC(C)(C)C` (stereo unspecified)?
Mtb hypoxia rep: 11.2

Results for FC(F)(F)c1cccc(NN=Cc2ccccc2)c1 ?
Mtb hypoxia rep: 2.7

How did Cc1noc(C)c1S(=O)(=O)N(C)CC1Oc2ccc(NC(=O)C3CC3)cc2C(=O)N(C(C)CO)CC1C (stereo unspecified) do in these assays?
Mtb hypoxia rep: 1.4

How did CN(C)CCSc1nc(N)c2c3c(sc2n1)CN(C)CC3 do in these assays?
GDH-TPI counter-1: 26.7; Y pestis TopoI: -12.0; PrPC TRFRET: -7.2; PrP UTR inh: -26.7; FBA Mtb inh: 37.7*; Mtb FBA inh conf: 73.0*; GDH-TPI counter-2: 61.7*
